We go through three substances from PMC6753376.

Sequence of CCT7 (Q99832 whole entry): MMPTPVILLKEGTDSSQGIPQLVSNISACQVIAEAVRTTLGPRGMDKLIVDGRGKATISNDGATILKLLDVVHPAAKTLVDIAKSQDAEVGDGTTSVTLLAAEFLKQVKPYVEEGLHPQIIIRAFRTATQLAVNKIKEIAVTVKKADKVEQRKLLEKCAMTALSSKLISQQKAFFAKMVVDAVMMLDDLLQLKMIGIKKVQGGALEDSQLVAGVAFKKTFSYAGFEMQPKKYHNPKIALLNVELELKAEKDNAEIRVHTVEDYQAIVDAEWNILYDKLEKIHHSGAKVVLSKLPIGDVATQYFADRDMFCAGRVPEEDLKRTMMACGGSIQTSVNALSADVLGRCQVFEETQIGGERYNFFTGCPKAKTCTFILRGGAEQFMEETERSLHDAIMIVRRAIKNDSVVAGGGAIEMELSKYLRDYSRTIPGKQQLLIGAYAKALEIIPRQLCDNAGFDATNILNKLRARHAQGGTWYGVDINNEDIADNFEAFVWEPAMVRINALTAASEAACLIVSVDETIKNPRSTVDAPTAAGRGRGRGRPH
Sequence of USO1, O60763 (O60763 whole entry): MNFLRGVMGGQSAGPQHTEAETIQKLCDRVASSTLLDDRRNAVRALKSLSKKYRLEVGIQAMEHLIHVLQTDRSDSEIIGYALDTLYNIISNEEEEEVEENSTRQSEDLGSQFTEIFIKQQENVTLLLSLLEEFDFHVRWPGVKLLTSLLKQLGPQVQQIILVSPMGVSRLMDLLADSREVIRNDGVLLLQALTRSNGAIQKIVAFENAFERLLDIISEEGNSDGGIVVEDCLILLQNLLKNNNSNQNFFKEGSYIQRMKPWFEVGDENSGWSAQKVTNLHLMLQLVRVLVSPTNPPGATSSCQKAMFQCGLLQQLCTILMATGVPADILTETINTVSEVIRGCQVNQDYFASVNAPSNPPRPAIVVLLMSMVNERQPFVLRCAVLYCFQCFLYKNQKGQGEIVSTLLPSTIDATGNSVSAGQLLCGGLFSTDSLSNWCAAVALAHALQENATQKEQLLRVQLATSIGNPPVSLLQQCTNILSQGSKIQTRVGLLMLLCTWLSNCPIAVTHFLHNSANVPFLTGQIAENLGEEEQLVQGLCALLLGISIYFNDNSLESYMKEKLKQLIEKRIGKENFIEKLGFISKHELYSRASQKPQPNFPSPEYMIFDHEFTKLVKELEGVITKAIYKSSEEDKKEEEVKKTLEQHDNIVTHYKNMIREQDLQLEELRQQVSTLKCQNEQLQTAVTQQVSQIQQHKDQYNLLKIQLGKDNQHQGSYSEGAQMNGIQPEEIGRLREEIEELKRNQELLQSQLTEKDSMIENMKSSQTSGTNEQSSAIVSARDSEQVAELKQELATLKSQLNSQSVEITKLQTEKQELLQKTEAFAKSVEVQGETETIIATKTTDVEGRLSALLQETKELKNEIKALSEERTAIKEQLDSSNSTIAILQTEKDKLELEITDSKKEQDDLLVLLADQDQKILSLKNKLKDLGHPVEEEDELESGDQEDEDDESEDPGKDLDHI
Sequence of CCT8, P50990 (P50990 whole entry): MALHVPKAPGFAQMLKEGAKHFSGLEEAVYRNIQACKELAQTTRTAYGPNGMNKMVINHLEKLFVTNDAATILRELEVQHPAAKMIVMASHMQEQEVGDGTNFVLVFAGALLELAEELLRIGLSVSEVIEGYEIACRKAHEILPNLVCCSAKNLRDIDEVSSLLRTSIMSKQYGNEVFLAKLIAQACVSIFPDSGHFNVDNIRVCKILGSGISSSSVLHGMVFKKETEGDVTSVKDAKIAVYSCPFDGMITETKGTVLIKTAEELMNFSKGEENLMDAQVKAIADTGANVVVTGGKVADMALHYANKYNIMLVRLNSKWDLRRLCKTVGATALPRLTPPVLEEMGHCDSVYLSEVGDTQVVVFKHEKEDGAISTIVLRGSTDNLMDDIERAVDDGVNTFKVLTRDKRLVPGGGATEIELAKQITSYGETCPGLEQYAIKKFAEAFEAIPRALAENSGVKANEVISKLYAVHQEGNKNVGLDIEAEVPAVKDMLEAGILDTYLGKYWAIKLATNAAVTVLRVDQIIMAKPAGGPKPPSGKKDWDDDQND
Sequence of CCT5, P48643 (P48643 whole entry): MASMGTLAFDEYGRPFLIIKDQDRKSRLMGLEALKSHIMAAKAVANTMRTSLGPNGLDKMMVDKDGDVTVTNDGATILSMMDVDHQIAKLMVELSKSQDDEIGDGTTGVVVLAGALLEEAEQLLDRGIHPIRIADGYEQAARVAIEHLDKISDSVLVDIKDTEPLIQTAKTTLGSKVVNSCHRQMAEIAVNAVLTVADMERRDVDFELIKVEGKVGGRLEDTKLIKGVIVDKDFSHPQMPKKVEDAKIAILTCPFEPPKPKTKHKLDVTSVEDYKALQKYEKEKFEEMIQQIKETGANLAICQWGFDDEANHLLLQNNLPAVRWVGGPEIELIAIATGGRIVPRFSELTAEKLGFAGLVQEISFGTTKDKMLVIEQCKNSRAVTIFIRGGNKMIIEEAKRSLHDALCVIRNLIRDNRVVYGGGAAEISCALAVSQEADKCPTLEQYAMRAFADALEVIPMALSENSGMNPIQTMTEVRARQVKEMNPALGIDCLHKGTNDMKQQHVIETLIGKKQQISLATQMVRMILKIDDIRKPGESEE

This experiment addresses CCT7 (UniProt Q99832). The experiment in a line: cross-linking mass spectrometry. Particulars: lysate.
Take CCT5, P48643: the cross-linked residues entry was “K89 - K55”.
USO1, O60763: the cross-linked residues result is reported as “S164 - S329”.
Regarding CCT8, P50990, the cross-linked residues result is recorded as “K270 - K236”.
